# Compound activity (PubChem BioAssay)
# Hits are enriched below; roughly 19% of the tested compounds scored in any of these assays.
# KB-3-1 tox: qHTS assay for MDR1-selective chemotherapeutics: Primary screen using the parental adenocarcinoma cell KB-3-1 | KB-3-1 viability, CellTiter-Glo ATP luminescence, 72 h | Potency, µM (series often up to 46.1 µM), hits mostly cytotoxic | 400,000 compounds, 1.4% hits | AID 1347075, 2019; also: nearly all actives have a fitted effect of over 60% in size
#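 Cells are dispensed, compounds pinned in, plates held at 37 °C for 72 h, then CellTiter-Glo is added and luminescence read after 10 minutes. Cell line: parental KB-3-1 in phenol-red-free DMEM, 10% FBS.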
# TDP1 cell CPT: qHTS for Inhibitors of human tyrosyl-DNA phosphodiesterase 1 (TDP1): qHTS in cells in presence of CPT. Potency, µM (highest dose often 46.2 µM), without a hit: top-dose activity change, negative = growth inhibition, actives largely listed as inhibitors. 420,000 compounds, 12% hits. AID 686979, 2013. chicken DT40 Tdp1-/-;hTDP1 cells + 20 nM CPT, ATP luminescence, 48 h; also: nearly all actives have a fitted effect of over 55% in size
#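 Chicken DT40 Tdp1-/- cells stably complemented with human TDP1 were seeded at 400 cells/well in medium containing 20 nM camptothecin, exposed to pin-transferred compounds, and grown at 37 °C for at least 48 hr. Viability was read as ATP luminescence.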
# HT1080 IDH1KD tx: qHTS for induction of synthetic lethality in tumor cells producing 2HG: qHTS for the HT-1080-IDH1KD cell line; HT-1080 IDH1 knockdown viability, ATP luminescence, 48 h; 360,000 compounds, 2% hits; Potency, µM (titrated, usually from 46.1 µM), for the others: at the highest dose activity, negative = toxicity, hits mostly cytotoxic;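 also: 0% = DMSO wells and -100% = cell-free medium wells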
#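 IDH1KD HT-1080 cells, 750/well, RPMI + 5% FBS; compound pinned after 2 h settling; 48 h, 37 °C; CellTiter-Glo luminescence; % activity normalised to DMSO and no-cell wells; curves fitted, classed by r2 and efficacy.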
# HT1080NT lethal: qHTS for induction of synthetic lethality in tumor cells producing 2HG: qHTS for the HT-1080-NT fibrosarcoma cell line; HT-1080-NT fibrosarcoma viability, CellTiter-Glo ATP luminescence, 48 h; Potency, µM (top dose mostly 46.1 µM), for inactives: at the highest dose activity, negative = less viability, most hits filed as cytotoxic; 360,000 compounds, 1.6% hits; AID 686970, 2013;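 also: NT is the 2HG producing partner of a matched IDH1 knockdown line; 0% = DMSO-treated cells and -100% = media-only wells without cells; nearly all actives have a fitted effect of over 55% in size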
#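 HT-1080-NT fibrosarcoma cells (2HG-overproducing), 750 cells/well in RPMI with 5% FBS, dosed after 2 h and incubated 48 h at 37C. CellTiter-Glo luminescence normalized to DMSO and no-cell wells; concentration-response curves fitted and classed.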
# KB-V1 cytotox: qHTS assay for MDR1-selective chemotherapeutics: Primary screen using the drug-selected MDR subline cells KB-V1; KB-V1 MDR cells viability, CellTiter-Glo, 72 h; Potency, µM (series often up to 46.1 µM), actives largely listed as cytotoxic; 400,000 compounds, 3.4% hits; AID 1347076, 2019; also: nearly all actives have a fitted effect of over 60% in size
#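 KB-V1 MDR subline cells in DMEM (phenol-red free, 10% FBS) exposed to compounds in qHTS concentration series for 72 h at 37 degrees C. Viability read by CellTiter-Glo luminescence; concentration-effect curves fitted after normalization and correction.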
# TDP1 cell noCPT: qHTS for Inhibitors of human tyrosyl-DNA phosphodiesterase 1 (TDP1): qHTS in cells in absence of CPT. 420,000 compounds, 15% hits. AID 686978, 2013. Potency, µM (top dose mostly 46.2 µM), for the others: at the highest dose activity change, negative = growth inhibition, hits mostly inhibitors. DT40 Tdp1-/- hTDP1 cells, no CPT, ATP luminescence, 48 h; also: nearly all actives have a fitted effect of over 55% in size
#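 Chicken DT40 Tdp1-/- cells complemented with human TDP1, screened without camptothecin (DMSO vehicle only), 400 cells/well. Compounds pin-transferred, cells incubated at 37 °C for at least 48 hr. Growth read as ATP-dependent luminescence (CellTiter-Glo, 30 min at RT).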
# * hit, by the source's call; i = inactive; ? = inconclusive; nt = no result shown; [ ] = dose if it differs, or a comment. Calls follow the shape of the dose curve; as a rule, active = well fitted curve in the direction sought with a large enough effect; inconclusive = small, poorly fitted or top-dose-only effect, or another doubt; inactive = no such curve, though single readings can be large; an effect the other way counts as inactive or inconclusive. Unless noted, % is scaled to controls: 0 for no effect and ±100 for the full control effect; potency is read from the fitted curve at half-maximal effect.
SMILES,KB-3-1 tox,TDP1 cell CPT,HT1080 IDH1KD tx,HT1080NT lethal,KB-V1 cytotox,TDP1 cell noCPT
COC(=O)c1ccc2nc(C3CCCCC3)c(Cc3ccc(C)cc3)n2c1,i,25.9µM*,?,-21.2%,i,23.1µM*
CC(=O)N1CCN(c2cc(N3CCc4ccccc4C3)c(F)cc2[N+](=O)[O-])CC1,i,?,?,?,18.4µM*,?
Cc1cccc(OCC(=O)Nc2nc(-c3ccncc3)cs2)c1,?,-27.7%,4.5%,15.2%,i,?
Cc1ccc(C(=O)Nc2cccc(-c3nc(CNC(=O)C4(C)CC4)c(C)o3)c2)s1,nt,-9.4%,nt,nt,nt,-6.0%
CCSc1nnc(NC(=O)[C@@H](NC(=O)c2cccc(C)c2)C(C)C)s1,i,-13.0%,7.6%,-4.2%,8.2µM*,-18.4%
CCOc1ccccc1C(=O)Nc1nn[nH]n1,i,8.7%,3.1%,9.6%,i,-16.8%
Cc1noc(C)c1-c1nc(NCCN2CCOCC2)c2ccccc2n1,nt,-3.3%,nt,nt,nt,-6.4%
COc1ccc2c(c1)OC[C@H]1[C@H]2N2C(=O)CN(Cc3ccco3)C(=O)[C@@]2(C)[C@H]1c1ccccc1,?,?,-1.0%,0.1%,i,?
O=C(c1ccc2[nH]c3c(c2c1)CCCC3)N1CCN(c2ccc(F)cc2)CC1,i,23.1µM*,-0.5%,-0.5%,?,?
Cc1cccc(N(Cc2ccccc2)C(=O)c2ccc(F)c(S(=O)(=O)N3CCOCC3)c2)c1,i,?,2.0%,6.4%,i,?
CCCn1c2ccccc2c2cnn(CC(=O)NCCc3ccccc3)c(=O)c21,nt,23.1µM*,nt,nt,nt,?
CCc1ccc(OC(=O)c2sc3ncn(Cc4cccc(F)c4)c(=O)c3c2C)cc1,i,-10.0%,nt,nt,i,-12.3%
COc1ccc(CN2CCC[C@]3(N[C@H](c4ccc(C)cc4)[C@@H]4C(=O)N(Cc5ccccc5)C(=O)[C@@H]43)C2=O)cc1,i,?,-3.5%,-1.0%,i,?
Cc1c(Cl)cccc1NC(=O)CSC(N)=O,i,20.6µM*,7.9%,0.1%,i,16.4µM*
CCOC(=O)c1c(C)oc2nc(C)nc(NCC3CCN(Cc4ccc(C)cc4)CC3)c12,i,?,nt,nt,i,-23.6%
O=S(=O)(NCC1CCCO1)c1ccc(Cl)nc1 (stereo unspecified),i,8.4%,7.9%,17.7%,i,14.0%
CCCNC(=O)c1cc(C2CCCCN2C(=O)c2cc(F)ccc2C)on1 (stereo unspecified),i,-27.7%,0.0%,13.3%,i,-21.7%
CC(=O)Nc1cc(-c2nc3ccccc3o2)ccc1Cl,i,11.0%,9.5%,6.8%,i,-9.8%
CCC(C)NC(=O)c1ccc(-n2c(-c3ccccc3)cc3c2CCCC3)cc1 (stereo unspecified),nt,16.4µM*,nt,nt,nt,?
CC1Sc2n(c3ccccc3[n+]2C)N=C1c1ccccc1 (stereo unspecified),7.31µM*,1.46µM*,7.31µM*,-23.0%,i,1.46µM*
Cc1cccc(N(Cc2ccccc2)C(=O)Cc2ccc(S(=O)(=O)N3CCOCC3)s2)c1,i,?,4.2%,1.1%,?,23.1µM*
Cc1ccc(NC(=O)CCn2cc(C(F)(F)F)ccc2=O)cc1,i,4.9%,3.2%,2.0%,i,-6.0%
CCCCNS(=O)(=O)c1ccc(S(=O)(=O)N2CCC3(CC2)OCCO3)cc1,i,-27.0%,2.9%,1.6%,16.4µM*,?
Cc1c(C(=O)NC2CCCc3ccccc32)oc2ccc(S(=O)(=O)N3CCOCC3)cc12 (stereo unspecified),i,?,-11.4%,-7.5%,i,?
CC1=C(C(=O)N(C)C)CC(CC(=O)NC2CCCC2)C(=O)N1CCC1=CCCCC1 (stereo unspecified),i,-1.6%,10.3%,1.6%,i,-24.7%
SMILES,KB-3-1 tox,TDP1 cell CPT,HT1080 IDH1KD tx,HT1080NT lethal,KB-V1 cytotox,TDP1 cell noCPT
CCOc1ccc(NC(=O)CN(C)C(=O)c2cc3c(s2)CCC3)cc1OCC,i,?,-8.4%,-1.7%,i,?
N#CC(=C1NC(=O)c2ccccc21)c1nc2ccccc2n1CCO,?,?,-0.1%,14.8%,?,8.2µM*
CC1CN(S(=O)(=O)c2cccc(C(=O)OCCOc3ccccc3)c2)CC(C)O1 (stereo unspecified),i,20.6µM*,-7.7%,-2.1%,11.6µM*,?
CN1CCN(C(=O)C2=C[C@@H](c3ccccc3)C[C@@H](OCc3ccc(CO)cc3)O2)CC1,?,-23.4%,-0.4%,2.6%,i,-25.2%
COc1ccc(CNC(=O)c2ccc3nccnc3c2)cc1,i,-5.1%,-14.6%,1.5%,i,-11.7%
CCCNC(=O)c1ccc2c(c1)nc1n2CCCCC1,nt,-6.7%,nt,nt,nt,-18.3%
O=C(C[C@H]1C[C@H](C(=O)N2CCOCC2)[C@@]2(CCC3CCCC3)c3[nH]c4cc(-c5ccco5)ccc4c3CCN2C1=O)NCC12CC3CC(CC(C3)C1)C2,?,14.6µM*,-18.6%,-1.4%,i,?
CC(=O)N(c1ccccc1Cl)S(=O)(=O)c1ccc(Cl)cc1,i,11.5%,-25.8%,-15.3%,i,-27.9%
CN(CCO)C(=O)c1cn(C2CCCN(Cc3ccc4ccccc4c3)C2)nn1 (stereo unspecified),nt,-7.4%,nt,nt,nt,-20.2%
CCCCn1nnnc1C(c1cc2ccccc2o1)N1CCN(c2ncccc2C#N)CC1 (stereo unspecified),i,?,-12.9%,-1.2%,i,18.4µM*
COc1ccccc1C1=NOC(C(=O)N2CCN(C(=O)c3ccco3)CC2)C1 (stereo unspecified),i,-11.8%,29.0%,?,i,10.3%
O=C(CCc1nnc(C2(c3ccc(Cl)cc3)CCC2)o1)N1CCCC1,i,-18.2%,13.2%,7.5%,i,-12.6%
CC(C)C(=O)Nc1ccc(-c2nc3cccnc3o2)cc1,i,10.0%,8.9%,-1.1%,?,-12.0%
Cc1ccccc1OCC(=O)Nc1ccc(N2CCOCC2)cc1N1CCOCC1,i,?,6.8%,1.2%[9.24 µM],i,?
COc1cc(/C=C/C(=O)c2ccc(Cl)s2)cc(OC)c1O,i,?,11.2µM*,?,?,29.1µM*
O=C(COC(=O)c1ccc(Cl)nc1)NNC(=O)c1ccc(Cl)cc1,i,-1.8%,9.6%,9.3%,i,-3.2%
